In publication PMC7862700, “An all-to-all approach to the identification of sequence-specific readers for epigenetic DNA modifications on cytosine” one finds binding signal data, which are given here for 1 sequence.

What all share (assay): DAPPL (digital affinity profiling via proximity ligation, sequencing); 10 mM Tris-HCl pH 7.5, 50 mM NaCl, 1 mM DTT, 4% glycerol, room temperature, 30 min; GST-TFs on glutathione beads, 16-mer random dsDNA library, 0.1% formaldehyde crosslink after washing; high values mean tight binding
One assay deals with T1, FEV (Homo sapiens, UniProt Q99581 1-238).
T1 sequence: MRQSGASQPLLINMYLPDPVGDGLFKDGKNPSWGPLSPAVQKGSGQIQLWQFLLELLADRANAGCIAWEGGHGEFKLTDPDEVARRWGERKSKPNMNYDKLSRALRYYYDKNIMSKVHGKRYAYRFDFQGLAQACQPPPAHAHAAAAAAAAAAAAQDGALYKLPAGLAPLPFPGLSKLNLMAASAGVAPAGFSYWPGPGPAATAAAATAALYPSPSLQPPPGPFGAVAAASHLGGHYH
The following applies: protein: recombinant; tags: N-terminal GST; dsDNA, one strand shown. In a few lines: (§1)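 Beads coated with glutathione captured GST-fused human transcription factors that had been expressed in yeast, and the factors were then given DNA barcodes and pooled with a tag-only sample. The pools were incubated with 200 nmole of a random double-stranded 16-mer DNA library in Tris/NaCl/DTT/glycerol buffer for 30 min at room temperature, washed, crosslinked with 0.1% formaldehyde and proximity-ligated with BsaI/T4 ligase at 37 °C for 1 h. PCR amplification and Illumina NextSeq500 sequencing came last. Binding signal is each hexamer's read frequency for a factor divided by its frequency for the tag-only sample.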

For the next assay, the target named is ETV5 (Homo sapiens, UniProt P41161 1-510). The following applies: protein: recombinant; tags: N-terminal GST; dsDNA, one strand shown. The method, boiled down:
as §1

In a further assay the target is HSF1 (Homo sapiens, UniProt Q00613 1-529). Particulars: protein: recombinant; tags: N-terminal GST; chain copies: 3; dsDNA, one strand shown. The method, boiled down: as §1
The target in another assay is T2, SPIC (Homo sapiens, UniProt Q8N5J4 1-248).
T2 sequence: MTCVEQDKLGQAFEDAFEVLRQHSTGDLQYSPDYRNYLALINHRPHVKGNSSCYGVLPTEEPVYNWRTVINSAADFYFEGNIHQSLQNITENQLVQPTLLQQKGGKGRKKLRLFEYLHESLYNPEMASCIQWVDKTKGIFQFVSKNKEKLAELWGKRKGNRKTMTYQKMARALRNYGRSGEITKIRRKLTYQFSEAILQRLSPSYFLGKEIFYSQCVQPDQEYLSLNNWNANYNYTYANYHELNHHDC
The following applies: protein: recombinant; tags: N-terminal GST; dsDNA, one strand shown. The method, boiled down: as §1

For the next assay, the target named is ELF4 (Homo sapiens, UniProt Q99607 1-663). The following applies: protein: recombinant; tags: N-terminal GST; dsDNA, one strand shown. In a few lines:
as §1

The target of another assay is T3, ELK4 (Homo sapiens, UniProt P28324-2 1-405).
T3 sequence: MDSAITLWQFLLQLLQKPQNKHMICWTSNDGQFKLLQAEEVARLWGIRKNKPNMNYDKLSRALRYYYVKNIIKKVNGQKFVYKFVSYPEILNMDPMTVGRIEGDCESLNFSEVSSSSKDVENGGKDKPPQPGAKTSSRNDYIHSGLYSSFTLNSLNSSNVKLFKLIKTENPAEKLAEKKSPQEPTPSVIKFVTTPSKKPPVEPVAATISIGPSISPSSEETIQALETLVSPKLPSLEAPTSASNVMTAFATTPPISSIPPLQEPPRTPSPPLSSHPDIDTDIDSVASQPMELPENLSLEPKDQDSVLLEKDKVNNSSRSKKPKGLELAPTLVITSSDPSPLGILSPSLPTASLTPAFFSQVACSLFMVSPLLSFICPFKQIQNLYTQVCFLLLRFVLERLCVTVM
Particulars: protein: recombinant; tags: N-terminal GST; dsDNA, one strand shown. The method, boiled down: as §1

In the next assay the target is T4, ETV2 (Homo sapiens, UniProt O00321 1-342).
T4 sequence: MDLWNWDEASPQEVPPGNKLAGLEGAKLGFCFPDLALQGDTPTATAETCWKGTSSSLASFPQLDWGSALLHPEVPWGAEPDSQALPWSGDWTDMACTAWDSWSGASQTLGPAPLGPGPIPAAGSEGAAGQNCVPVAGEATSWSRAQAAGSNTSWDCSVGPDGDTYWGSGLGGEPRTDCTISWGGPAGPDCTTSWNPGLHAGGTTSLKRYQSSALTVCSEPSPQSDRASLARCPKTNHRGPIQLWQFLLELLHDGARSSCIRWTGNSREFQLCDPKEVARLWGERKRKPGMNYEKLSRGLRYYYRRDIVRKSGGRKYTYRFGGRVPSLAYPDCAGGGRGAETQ
The following applies: protein: recombinant; tags: N-terminal GST; dsDNA, one strand shown. The method, boiled down:
as §1

The target in the next assay is T5, ELF3 (Homo sapiens, UniProt P78545 1-371).
T5 sequence: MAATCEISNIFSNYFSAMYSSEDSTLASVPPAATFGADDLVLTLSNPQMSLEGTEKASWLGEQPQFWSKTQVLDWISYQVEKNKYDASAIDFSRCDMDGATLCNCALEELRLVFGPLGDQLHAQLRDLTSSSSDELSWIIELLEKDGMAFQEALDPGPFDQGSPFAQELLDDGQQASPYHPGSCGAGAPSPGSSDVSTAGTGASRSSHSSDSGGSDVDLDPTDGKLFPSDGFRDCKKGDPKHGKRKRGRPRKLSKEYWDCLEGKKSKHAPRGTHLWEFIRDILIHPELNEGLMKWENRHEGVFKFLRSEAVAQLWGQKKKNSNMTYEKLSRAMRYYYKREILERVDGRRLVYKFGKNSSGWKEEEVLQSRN
The following applies: protein: recombinant; tags: N-terminal GST; dsDNA, one strand shown. In a few lines:
as §1

The next assay deals with CRX (Homo sapiens, UniProt O43186 1-299). The following applies: protein: recombinant; tags: N-terminal GST; dsDNA, one strand shown. In a few lines:
as §1

For another assay, the target named is ETV1 (Homo sapiens, UniProt P50549 1-477). The following applies: protein: recombinant; tags: N-terminal GST; dsDNA, one strand shown. The method, boiled down: as §1
The next assay has as its target T6, ERF (Homo sapiens, UniProt P50548 1-548).
T6 sequence: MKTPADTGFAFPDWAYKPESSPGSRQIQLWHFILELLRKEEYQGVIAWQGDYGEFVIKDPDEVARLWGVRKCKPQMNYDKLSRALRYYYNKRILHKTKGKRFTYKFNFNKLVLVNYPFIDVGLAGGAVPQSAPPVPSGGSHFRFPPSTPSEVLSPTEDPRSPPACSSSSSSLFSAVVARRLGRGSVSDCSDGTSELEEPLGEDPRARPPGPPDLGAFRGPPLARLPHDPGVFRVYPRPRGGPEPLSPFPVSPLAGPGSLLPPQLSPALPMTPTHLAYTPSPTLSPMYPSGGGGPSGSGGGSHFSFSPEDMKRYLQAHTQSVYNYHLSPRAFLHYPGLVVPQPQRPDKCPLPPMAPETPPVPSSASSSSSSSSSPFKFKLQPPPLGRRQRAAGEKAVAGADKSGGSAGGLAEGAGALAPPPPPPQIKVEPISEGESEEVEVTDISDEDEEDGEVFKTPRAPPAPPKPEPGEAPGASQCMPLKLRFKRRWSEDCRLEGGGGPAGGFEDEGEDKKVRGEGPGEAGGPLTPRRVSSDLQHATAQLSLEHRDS
Particulars: protein: recombinant; tags: N-terminal GST; dsDNA, one strand shown. In a few lines: as §1

In a further assay the target is T7, ETV3L (Homo sapiens, UniProt Q6ZN32 1-361).
T7 sequence: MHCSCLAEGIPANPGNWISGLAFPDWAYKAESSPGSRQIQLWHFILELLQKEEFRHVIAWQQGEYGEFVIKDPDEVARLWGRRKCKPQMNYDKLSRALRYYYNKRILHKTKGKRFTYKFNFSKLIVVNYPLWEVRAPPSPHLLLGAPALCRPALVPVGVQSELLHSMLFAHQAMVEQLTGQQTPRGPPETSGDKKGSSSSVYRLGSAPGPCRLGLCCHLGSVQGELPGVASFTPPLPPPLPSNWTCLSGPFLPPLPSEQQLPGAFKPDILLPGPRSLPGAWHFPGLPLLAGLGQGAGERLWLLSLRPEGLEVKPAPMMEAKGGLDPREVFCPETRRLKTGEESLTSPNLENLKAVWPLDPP
The following applies: protein: recombinant; tags: N-terminal GST; dsDNA, one strand shown. In a few lines: as §1

The target of a further assay is T8, ETS2 (Homo sapiens, UniProt P15036 1-469).
T8 sequence: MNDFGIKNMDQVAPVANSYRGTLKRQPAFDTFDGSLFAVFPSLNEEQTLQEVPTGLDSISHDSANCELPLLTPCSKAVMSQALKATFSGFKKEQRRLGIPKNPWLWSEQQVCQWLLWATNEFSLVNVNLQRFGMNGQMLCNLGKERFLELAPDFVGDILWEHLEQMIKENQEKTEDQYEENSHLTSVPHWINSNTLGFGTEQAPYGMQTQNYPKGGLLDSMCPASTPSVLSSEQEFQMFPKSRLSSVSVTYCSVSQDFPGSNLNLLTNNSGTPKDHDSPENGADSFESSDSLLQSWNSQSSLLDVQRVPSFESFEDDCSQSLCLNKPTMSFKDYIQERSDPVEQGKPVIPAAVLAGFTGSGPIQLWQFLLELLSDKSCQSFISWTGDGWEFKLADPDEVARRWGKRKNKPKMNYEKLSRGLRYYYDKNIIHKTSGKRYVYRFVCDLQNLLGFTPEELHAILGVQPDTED
The following applies: protein: recombinant; tags: N-terminal GST; dsDNA, one strand shown. The method, boiled down:
as §1

In the next assay the target is T9, SPDEF (Homo sapiens, UniProt O95238 1-335).
T9 sequence: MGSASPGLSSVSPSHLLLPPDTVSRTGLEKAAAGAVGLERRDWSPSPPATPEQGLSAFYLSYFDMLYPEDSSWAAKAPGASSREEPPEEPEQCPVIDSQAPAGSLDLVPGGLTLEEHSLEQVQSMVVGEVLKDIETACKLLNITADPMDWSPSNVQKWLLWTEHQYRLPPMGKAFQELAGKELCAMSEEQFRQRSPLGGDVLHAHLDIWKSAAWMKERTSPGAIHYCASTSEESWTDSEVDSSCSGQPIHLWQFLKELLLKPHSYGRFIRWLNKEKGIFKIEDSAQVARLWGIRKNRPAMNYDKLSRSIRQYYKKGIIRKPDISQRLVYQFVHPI
Particulars: protein: recombinant; tags: N-terminal GST; dsDNA, one strand shown. In a few lines:
as §1

The target of another assay is T10, ETV7 (Homo sapiens, UniProt Q9Y603 1-341).
T10 sequence: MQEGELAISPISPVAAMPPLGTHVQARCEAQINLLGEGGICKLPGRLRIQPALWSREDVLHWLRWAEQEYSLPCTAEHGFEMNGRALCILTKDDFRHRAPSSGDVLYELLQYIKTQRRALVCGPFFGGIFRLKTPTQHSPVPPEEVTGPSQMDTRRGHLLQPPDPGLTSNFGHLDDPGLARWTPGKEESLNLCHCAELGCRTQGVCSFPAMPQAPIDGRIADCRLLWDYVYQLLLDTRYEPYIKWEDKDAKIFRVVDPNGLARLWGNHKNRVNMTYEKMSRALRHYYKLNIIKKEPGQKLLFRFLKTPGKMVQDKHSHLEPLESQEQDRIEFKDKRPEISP
Particulars: protein: recombinant; tags: N-terminal GST; dsDNA, one strand shown. In a few lines:
as §1

For the next assay, the target named is T11, ELF5 (Homo sapiens, UniProt Q9UKW6-2 1-255).
T11 sequence: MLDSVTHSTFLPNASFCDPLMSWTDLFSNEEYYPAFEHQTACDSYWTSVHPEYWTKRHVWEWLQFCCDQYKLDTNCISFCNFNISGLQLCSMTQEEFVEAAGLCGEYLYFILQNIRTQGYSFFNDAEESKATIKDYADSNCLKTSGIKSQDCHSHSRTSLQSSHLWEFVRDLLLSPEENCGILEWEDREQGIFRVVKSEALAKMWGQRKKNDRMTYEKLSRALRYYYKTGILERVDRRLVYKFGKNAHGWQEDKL
Particulars: protein: recombinant; tags: N-terminal GST; dsDNA, one strand shown. The method, boiled down: as §1

Another assay deals with T12, ETV3 (Homo sapiens, UniProt P41162-2 1-143).
T12 sequence: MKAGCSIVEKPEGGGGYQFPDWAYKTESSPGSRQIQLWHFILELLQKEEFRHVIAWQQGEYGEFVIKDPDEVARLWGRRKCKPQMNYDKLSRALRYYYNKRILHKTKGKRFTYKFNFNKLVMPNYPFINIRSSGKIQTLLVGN
The following applies: protein: recombinant; tags: N-terminal GST; dsDNA, one strand shown. In a few lines:
as §1

For the next assay, the target named is ETV6 (Homo sapiens, UniProt P41212 1-452). The following applies: protein: recombinant; tags: N-terminal GST; dsDNA, one strand shown. In a few lines: as §1
ETV6, sequence (P41212 whole entry): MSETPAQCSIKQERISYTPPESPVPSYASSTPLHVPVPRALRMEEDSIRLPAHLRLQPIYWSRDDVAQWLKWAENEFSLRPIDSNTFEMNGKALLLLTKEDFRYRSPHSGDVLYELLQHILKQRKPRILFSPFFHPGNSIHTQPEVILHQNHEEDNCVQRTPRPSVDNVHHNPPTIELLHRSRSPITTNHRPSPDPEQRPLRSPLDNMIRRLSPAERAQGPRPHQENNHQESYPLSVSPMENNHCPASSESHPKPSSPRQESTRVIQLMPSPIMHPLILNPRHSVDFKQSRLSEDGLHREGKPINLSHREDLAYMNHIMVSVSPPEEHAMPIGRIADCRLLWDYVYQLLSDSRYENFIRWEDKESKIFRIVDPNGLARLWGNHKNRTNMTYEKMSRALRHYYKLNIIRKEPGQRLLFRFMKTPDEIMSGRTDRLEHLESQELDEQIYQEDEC

ETV5, sequence (P41161 whole entry): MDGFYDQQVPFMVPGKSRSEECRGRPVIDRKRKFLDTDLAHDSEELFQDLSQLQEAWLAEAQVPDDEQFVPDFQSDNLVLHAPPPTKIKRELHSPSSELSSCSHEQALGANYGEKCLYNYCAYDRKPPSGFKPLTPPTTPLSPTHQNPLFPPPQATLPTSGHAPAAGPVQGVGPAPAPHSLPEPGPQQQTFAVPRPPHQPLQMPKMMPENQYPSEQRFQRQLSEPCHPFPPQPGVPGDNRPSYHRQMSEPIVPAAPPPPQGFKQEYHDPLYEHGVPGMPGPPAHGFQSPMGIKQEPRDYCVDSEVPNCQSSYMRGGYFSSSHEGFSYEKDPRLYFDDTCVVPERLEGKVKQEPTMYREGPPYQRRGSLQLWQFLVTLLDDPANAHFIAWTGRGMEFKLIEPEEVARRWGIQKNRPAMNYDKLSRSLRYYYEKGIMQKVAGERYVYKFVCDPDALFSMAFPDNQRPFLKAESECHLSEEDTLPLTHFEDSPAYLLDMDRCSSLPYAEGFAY
HSF1, sequence (Q00613 whole entry): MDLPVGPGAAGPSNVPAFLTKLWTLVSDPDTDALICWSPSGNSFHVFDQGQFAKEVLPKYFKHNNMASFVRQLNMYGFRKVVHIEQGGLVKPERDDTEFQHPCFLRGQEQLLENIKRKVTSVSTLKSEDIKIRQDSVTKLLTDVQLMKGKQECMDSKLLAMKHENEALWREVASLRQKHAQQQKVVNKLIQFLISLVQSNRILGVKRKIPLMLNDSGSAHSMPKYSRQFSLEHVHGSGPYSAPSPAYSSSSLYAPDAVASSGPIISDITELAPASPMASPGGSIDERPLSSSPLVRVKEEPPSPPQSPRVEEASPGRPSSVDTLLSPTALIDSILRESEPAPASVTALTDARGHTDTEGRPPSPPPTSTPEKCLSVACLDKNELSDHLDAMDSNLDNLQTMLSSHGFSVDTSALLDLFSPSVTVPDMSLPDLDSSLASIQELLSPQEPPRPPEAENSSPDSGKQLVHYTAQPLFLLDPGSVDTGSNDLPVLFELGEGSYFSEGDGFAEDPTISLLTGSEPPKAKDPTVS
CRX, sequence (O43186 whole entry): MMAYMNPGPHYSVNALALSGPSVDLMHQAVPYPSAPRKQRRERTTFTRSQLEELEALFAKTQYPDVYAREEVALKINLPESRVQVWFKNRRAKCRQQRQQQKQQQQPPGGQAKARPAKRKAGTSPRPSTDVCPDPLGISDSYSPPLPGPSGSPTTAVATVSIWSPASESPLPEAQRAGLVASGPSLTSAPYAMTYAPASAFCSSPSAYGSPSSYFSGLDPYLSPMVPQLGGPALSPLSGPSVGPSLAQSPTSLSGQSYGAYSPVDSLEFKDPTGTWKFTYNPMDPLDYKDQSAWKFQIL
ETV1, sequence (P50549 whole entry): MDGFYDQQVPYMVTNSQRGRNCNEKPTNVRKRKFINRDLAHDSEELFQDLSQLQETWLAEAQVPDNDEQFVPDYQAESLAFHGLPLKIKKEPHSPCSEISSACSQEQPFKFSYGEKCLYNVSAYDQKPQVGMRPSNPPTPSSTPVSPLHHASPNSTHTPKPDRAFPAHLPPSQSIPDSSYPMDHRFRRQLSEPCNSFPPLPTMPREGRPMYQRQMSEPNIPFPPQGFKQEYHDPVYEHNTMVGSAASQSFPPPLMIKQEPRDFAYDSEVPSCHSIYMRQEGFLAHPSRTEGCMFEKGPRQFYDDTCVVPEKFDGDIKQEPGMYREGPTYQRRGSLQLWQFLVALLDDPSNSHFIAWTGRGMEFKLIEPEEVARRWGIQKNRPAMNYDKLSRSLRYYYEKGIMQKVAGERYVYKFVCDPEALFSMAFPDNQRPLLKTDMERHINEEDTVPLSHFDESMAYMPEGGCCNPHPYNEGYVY
ELF4, sequence (Q99607 whole entry): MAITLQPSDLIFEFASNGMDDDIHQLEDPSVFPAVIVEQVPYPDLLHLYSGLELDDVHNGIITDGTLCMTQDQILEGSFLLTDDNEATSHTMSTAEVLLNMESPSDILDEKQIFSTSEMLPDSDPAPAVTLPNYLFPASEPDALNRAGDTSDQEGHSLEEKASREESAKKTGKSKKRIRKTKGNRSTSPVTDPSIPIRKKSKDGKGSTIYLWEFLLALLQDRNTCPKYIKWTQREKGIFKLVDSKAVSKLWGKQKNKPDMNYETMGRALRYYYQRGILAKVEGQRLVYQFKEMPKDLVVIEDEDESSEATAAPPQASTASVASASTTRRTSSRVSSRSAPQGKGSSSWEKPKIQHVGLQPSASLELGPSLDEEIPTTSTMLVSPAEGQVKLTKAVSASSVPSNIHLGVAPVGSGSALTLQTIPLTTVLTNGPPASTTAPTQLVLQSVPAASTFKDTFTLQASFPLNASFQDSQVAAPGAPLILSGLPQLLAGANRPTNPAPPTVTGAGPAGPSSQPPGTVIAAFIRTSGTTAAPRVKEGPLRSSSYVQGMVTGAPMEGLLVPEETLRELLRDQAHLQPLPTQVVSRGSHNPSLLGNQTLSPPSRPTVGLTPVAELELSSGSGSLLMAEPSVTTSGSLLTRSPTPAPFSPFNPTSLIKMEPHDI

Turning to TGCTGG, the binding signal in the assay with FEV is 1.09 fold enrichment (6-mer frequency, TF over GST control); in the assay with ETV5 it was 1.04 fold enrichment (6-mer frequency, TF over GST control); in the assay with HSF1 it was 1.43 fold enrichment (6-mer frequency, TF over GST control); with SPIC it was 1.06 fold enrichment (6-mer frequency, TF over GST control); in the assay with ELF4, 1.12 fold enrichment (6-mer frequency, TF over GST control); in the assay with ELK4, 1.27 fold enrichment (6-mer frequency, TF over GST control). Also, the binding signal in the assay with ETV2 is 1.22 fold enrichment (6-mer frequency, TF over GST control); in the assay with ELF3, 1.02 fold enrichment (6-mer frequency, TF over GST control); with CRX, 1.03 fold enrichment (6-mer frequency, TF over GST control); in the assay with ETV1, 1.08 fold enrichment (6-mer frequency, TF over GST control); with ERF it was 1.2 fold enrichment (6-mer frequency, TF over GST control); in the assay with ETV3L it was 1.22 fold enrichment (6-mer frequency, TF over GST control). Besides, the binding signal with ETS2 was 1.07 fold enrichment (6-mer frequency, TF over GST control); with SPDEF it was 1.15 fold enrichment (6-mer frequency, TF over GST control); with ETV7, 1.13 fold enrichment (6-mer frequency, TF over GST control); in the assay with ELF5, 1.07 fold enrichment (6-mer frequency, TF over GST control); with ETV3, 1.11 fold enrichment (6-mer frequency, TF over GST control); with ETV6 it was 1.06 fold enrichment (6-mer frequency, TF over GST control).
